Laboratory results from PubChem BioAssay (NCI).
Where “and” joins values, the source holds several entries; their conditions need not be identical. Equal entries are not always repeated. About 83,000 compounds went through this panel and 20% of them were active in at least one assay; those are over-represented in the sample as a whole.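 Values shown are percent growth following 48 h exposure of cells in 96-well plates to a single concentration of compound; below 10 was considered active.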 Unmarked numbers belong to inactive results. Calls of active or inactive are those of the source.

Tested on: MDA-MB-468 breast
Assay: NCI-60 one-dose screen, 48 h (100 = growth as untreated, 0 = no growth, -100 = all killed)
Conditions: 10 µM unless noted

Row | Structure (SMILES) | growth
1 | COC(=O)C(C)Oc1ccc(OC#N)cc1 (stereo not given) | 99%
2 | O=C(O)c1ccc(-n2cc(/C=N/Nc3ccc(F)cc3)c(-c3cccc(C(F)(F)F)c3)n2)cc1 | 90.8%
3 | CCCCNC(=O)c1cc(NCc2cc(O)ccc2O)ccc1O | 93.6%
4 | O=C1/C(=C/c2ccccc2Br)COc2ccc(O)c(O)c21 | 19.2%
5 | c1ccc2c(-c3nccs3)c[nH]c2c1 | 91.3%
6 | S=C1CCSC(=S)N1CCCN1C(=S)CCSC1=S | 37.8%
7 | COc1ccc(-c2[nH][nH]c(=O)c2-c2nc3ccccc3s2)cc1 | 119%
8 | COc1ccc(/C=C(/C(=O)N2CCN(c3ccc(C)cc3)CC2)c2cc(OC)c(OC)c(OC)c2)cc1N | 29.6%
9 | CC(C)N=c1cc2n(-c3ccc(Cl)cc3)c3ccccc3nc-2cc1Nc1ccc(Cl)cc1 | -45.1% (active) and -53.3% (active) and -42.4% (active)
10 | C=C[C@@H]1C[C@H](O)Cc2c(C)cc(C)cc2N1 | 91.9%
11 | CCCCCCNC(=O)Nc1ccc2cc3ccc(NC(=O)NCCCCCC)cc3nc2c1 | 18.6%
12 | CCOC(=O)c1c(C)nc2ccccc2c1/C=C/c1ccccc1 | 24.7%
13 | COc1ccc(-n2c(SCc3cc(OC)c(OC)c(OC)c3)nc3ccc(C)cc3c2=O)c(OC)c1 | 17.1%
14 | Cc1cc(SCc2ccccc2)nc(N)n1 | 110%
15 | Cc1c(O)c(=O)n(-c2ccccc2)n1C | 105%
16 | COc1ccc(/C=C2\N=C3Sc4cc(Cl)ccc4C(=O)N3C2=O)cc1 | 113%
17 | COC(=O)c1ccc(C(C)C)cc1 | 110%
18 | CC(C)(C)CC(C)(C)Nc1c(-c2c(O)c3ccccc3oc2=O)nc2sc3ccccc3n12 | 22.4%
19 | Cc1ccc(-c2nc(/C=N/Nc3cc(C)nc4ccc(Cl)cc34)c(C)o2)cc1 | -76% (active)
20 | O=C(CCN1CCCC1)Nc1ccc2c(NCCCc3ccccc3)c3ccccc3nc2c1 | -38.5% (active)

Row | Structure (SMILES) | growth
21 | O=C1/C(=C/c2ccc(F)cc2)Sc2c(Br)cccc21 | 84.1%
22 | Cc1cccc(NC(=O)CCc2ccc(N3C(N)=NC(N)=NC3(C)C)cc2)c1 | 39.9%
23 | CC(O)(CC(=O)CC(=O)c1ccccc1)c1ccccc1 (stereo not given) | 94.9% and 101%
24 | O=C(O)c1ccc(-c2nn(-c3ccc(C(=O)O)cc3)cc2CNc2ccc(Br)cc2)cc1 | 114%
25 | CCCCCCCCOC(=O)C(C)OC(=O)OCCOCCOC(=O)OC(C)C(=O)OCCCCCCCC (stereo not given) | 98.6%
26 | O=C(O)/C=C/C(=O)Nc1cccc(Cn2nnc3cc(Cl)c(Cl)cc32)c1 | 94.2%
27 | CN1/C(=C\C=C\C2=[N+](C)c3ccccc3C2(C)C)C(C)(C)c2ccccc21 | -40.4% (active)
28 | CCCCn1cnc2c(SCc3ccc([N+](=O)[O-])cc3)nc(N)nc21 | 80.8%
29 | O=C(Nc1cccc(-c2nc3ccccc3[nH]2)c1)c1cccc(NC(=O)c2ccco2)c1 | 70.8%
30 | O=C(CN1C(=O)/C(=C/c2ccc(Cl)cc2)SC1=S)NCCCN1CCOCC1 | 94.3%
31 | CN(C)CCC(=O)c1ccc([N+](=O)[O-])cc1 | 86.5%
32 | O=C1c2cc3c(cc2-c2c1c1ccc(Cl)cc1c(=O)n2C[C@H](O)CO)OCO3 | -53.8% (active)
33 | CCC(c1cccc(Br)c1)C(C(=O)O)c1ccc(OC)cc1 (stereo not given) | 102%
34 | Cn1c(=O)c2c(nc(Br)n2CCC(=O)Nc2ccc(F)cc2)n(C)c1=O | 113%
35 | N#Cc1ccc(O)c(C2=NCC(c3cccc(Oc4ccccc4)c3)O2)c1 (stereo not given) | 27%
36 | Cc1nnc(NC/C=C/c2ccccc2)s1 | 106% and 92%
37 | CCCCc1n(Cc2ccc3ccccc3n2)cc[n+]1Cc1ccc2ccccc2n1 | -30% (active)
38 | C=C(C)[C@@H]1CC[C@]2(C)[C@H](C(=O)C=C3[C@@H]4C[C@](C)(C(=O)N5CCN(C)CC5)CC[C@]4(C)CC[C@]32C)[C@@]1(C)CCC#N | -76.5% [100 µM] (active)
39 | CCCCC1COc2cccc3c(SCC(=O)N(C)c4cccc5ccccc45)cc[n+]1c23 (stereo not given) | 92.2%
40 | COC(=O)c1cncc(C(=O)Nc2ccc(-n3cnc4ccccc43)cc2)c1 | 101%
